Outcome and AC50 data for three molecules are collected here from PubChem BioAssay (EPA / NIEHS).

Each structure is given as a SMILES string. Some structures have more than one record in an assay (separate samples or runs), and their calls can disagree. Activity calls are given as the source filed them. How the source made its calls: active means hit-call score of the fitted dose curve at least 0.9, where 1 is the maximum; inactive means score below 0.9.

Read-out in test [1]: Monokine induced gamma interferon (MIG), CXCL9 (gene 4283)
Put plainly: BSK_hDFCGF_MIG: BioMAP Diversity Plus: hDFCGF Assay for Monokine induced gamma interferon (MIG) Biomarker Activity (AID 2283063). To be noted: primary human foreskin fibroblasts; actives raise or lower the signal. In outline: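 Human primary foreskin fibroblasts in the hDFCGF system, exposed to test chemical for 24 h; MIG measured by ELISA. Bidirectional curve fitting against DMSO negative control as activity baseline.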

Read-out in test [2]: Matrix Metallopeptidase 1 (MMP1), MMP1 (gene 4312)
Put plainly: BSK_hDFCGF_MMP1: BioMAP Diversity Plus: hDFCGF Assay for Matrix Metallopeptidase 1 (MMP1) Biomarker Activity (AID 2283064). To be noted: primary human foreskin fibroblasts; actives raise or lower the signal. An outline of the steps: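 Human foreskin fibroblasts exposed to chemical for 24 h; MMP1 detected by ELISA, with DMSO as baseline for bidirectional fitting.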

Read-out in test [3]: Vascular cell adhesion molecule 1 (VCAM1), VCAM1 (gene 7412)
Put plainly: BSK_hDFCGF_VCAM1: BioMAP Diversity Plus: hDFCGF Assay for Vascular cell adhesion molecule 1 (VCAM1) Biomarker Activity (AID 2283065).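 On AC50: VCAM-1 protein level quantified by ELISA after 24 h chemical exposure.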 To be noted: primary human foreskin fibroblasts; actives raise or lower the signal. In outline: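 ELISA readout of VCAM-1 on human dermal fibroblast primary cultures, 24 h after chemical exposure. Gain or loss of signal fitted in both directions against DMSO baseline.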

Read-out in test [4]: Plasminogen activator inhibitor-1 (PAI1), SERPINE1 (gene 5054)
Put plainly: BSK_hDFCGF_PAI1: BioMAP Diversity Plus: hDFCGF Assay for Plasminogen activator inhibitor-1 (PAI1) Biomarker Activity (AID 2283066). To be noted: primary human foreskin fibroblasts; actives raise or lower the signal. An outline of the steps: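 Human skin fibroblast cultures receive chemical for 24 h before PAI-1 is measured by ELISA; signal changes are fitted bidirectionally against DMSO-treated wells.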

Read-out in test [5]: Intercellular Adhesion Molecule 1 (ICAM1), ICAM1 (gene 3383)
Put plainly: BSK_KF3CT_ICAM1: BioMAP Diversity Plus: KF3CT Assay for Intercellular Adhesion Molecule 1 (ICAM1) Biomarker Activity (AID 2283067). The conditions noted are these: primary human keratinocytes with fibroblasts; actives raise or lower the signal. In outline: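 Cell-surface ICAM-1 was measured by ELISA 24 h after dosing primary human skin keratinocytes co-cultured with fibroblasts. Parallel SRB staining tracked overt cytotoxicity. Gain or loss of signal was fitted relative to DMSO.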

Read-out in test [6]: Interferon-gamma inducible Protein 10 (IP10), CXCL10 (gene 3627)
Put plainly: BSK_KF3CT_IP10: BioMAP Diversity Plus: KF3CT Assay for Interferon-gamma inducible Protein 10 (IP10) Biomarker Activity (AID 2283068). The conditions noted are these: primary human keratinocytes with fibroblasts; actives raise or lower the signal. In outline: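 Signal is secreted/surface IP-10 by ELISA in a human primary skin co-culture of keratinocytes and foreskin fibroblasts, taken 24 h post-dosing; DMSO served as negative control.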

Test [7] can be described thus: BSK_KF3CT_SRB: Viability Assessment in the BioMAP Diversity Plus: KF3CT Assay (AID 2283069).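 Further: read 24 h after compound addition.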 The conditions noted are these: primary human keratinocytes with fibroblasts. In outline: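 Overt cytotoxicity is assessed as total protein by sulforhodamine B staining in parallel human skin co-cultures at 24 h after dosing. DMSO serves as negative control and baseline.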

Read-out in test [8]: Interleukin-1 alpha (IL1a), IL1A (gene 3552)
Put plainly: BSK_KF3CT_IL1a: BioMAP Diversity Plus: KF3CT Assay for Interleukin-1 alpha (IL1a) Biomarker Activity (AID 2283070). The conditions noted are these: primary human keratinocytes with fibroblasts; actives raise or lower the signal. In outline:
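Readout is IL-1a level by ELISA, compared bidirectionally with DMSO as baseline. Cells: human keratinocytes co-cultured with foreskin fibroblasts, harvested 24 h post-dose.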

Read-out in test [9]: TIMP metallopeptidase inhibitor 2 (TIMP2), TIMP2 (gene 7077)
Put plainly: BSK_KF3CT_TIMP2: BioMAP Diversity Plus: KF3CT Assay for TIMP metallopeptidase inhibitor 2 (TIMP2) Biomarker Activity (AID 2283071). The conditions noted are these: primary human keratinocytes with fibroblasts; actives raise or lower the signal. An outline of the steps: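 Measurements come from ELISA detection of TIMP-2 at 24 hours in a dosed human keratinocyte and foreskin fibroblast co-culture. DMSO serves as negative control and baseline.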

Read-out in test [10]: C-C motif chemokine 2 (Homo sapiens) (UniProt P13500)
Put plainly: BSK_KF3CT_MCP1: BioMAP Diversity Plus: KF3CT Assay for Monocyte Chemoattractant Protein 1 (MCP1/CCL2) Biomarker Activity (AID 2283073). The conditions noted are these: primary human keratinocytes with fibroblasts; actives raise or lower the signal. In outline:
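ELISA read-out of MCP-1, 24 h post-dose, in primary human skin keratinocytes co-cultured with fibroblasts. Parallel SRB staining monitors cytotoxicity; changes fitted both directions relative to DMSO.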

Read-out in test [11]: Matrix Metallopeptidase 9 (MMP9), MMP9 (gene 4318)
Put plainly: BSK_KF3CT_MMP9: BioMAP Diversity Plus: KF3CT Assay for Matrix Metallopeptidase 9 (MMP9) Biomarker Activity (AID 2283074). The conditions noted are these: primary human keratinocytes with fibroblasts; actives raise or lower the signal. In outline:
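Values come from bidirectional fitting relative to DMSO of MMP-9 levels, which were measured by ELISA. Measurements were taken 24 h after chemical dosing of a keratinocyte and foreskin fibroblast co-culture.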

Read-out in test [12]: urokinase plasminogen activator (uPA), PLAU (gene 5328)
Put plainly: BSK_KF3CT_uPA: BioMAP Diversity Plus: KF3CT Assay for urokinase plasminogen activator (uPA) Biomarker Activity (AID 2283075). To be noted: primary human keratinocytes with fibroblasts; actives raise or lower the signal. An outline of the steps: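 Values derive from bidirectional fitting against DMSO controls. Keratinocyte/foreskin fibroblast co-cultures received chemical; 24 h later uPA was detected by ELISA, with SRB total-protein staining in parallel wells for overt cytotoxicity.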

Read-out in the next test: CD40, CD40 (gene 958)
Put plainly: BSK_LPS_CD40: BioMAP Diversity Plus: LPS Assay for CD40 Biomarker Activity (AID 2283076). To be noted: primary human HUVEC with PBMC; actives raise or lower the signal. In outline: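 In the LPS system of human endothelial cells with peripheral blood mononuclear cells, CD40 levels were read by ELISA 24 h post-treatment. Signal changes in either direction were fitted against the DMSO baseline, with parallel SRB protein staining.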

Read-out in test [13]: E-selectin (Homo sapiens) (UniProt P16581)
Put plainly: BSK_LPS_Eselectin: BioMAP Diversity Plus: LPS Assay for Eselectin Biomarker Activity (AID 2283077). The conditions noted are these: primary human HUVEC with PBMC; actives raise or lower the signal. In outline:
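E-selectin ELISA on LPS-stimulated endothelial cell/PBMC co-cultures, read 24 h post-treatment; gains and losses fitted against DMSO. Parallel SRB staining (0.1% SRB after 10% TCA fixation, 560 nm) flags overt cytotoxicity.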

Read-out in test [14]: Interleukin-8 (IL8), CXCL8 (gene 3576)
Put plainly: BSK_LPS_IL8: BioMAP Diversity Plus: LPS Assay for Interleukin-8 (IL8) Biomarker Activity (AID 2283078). The conditions noted are these: primary human HUVEC with PBMC; actives raise or lower the signal. In outline:
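ELISA read-out of IL-8 after 24 h chemical treatment of LPS-activated endothelial/PBMC human primary co-cultures. Changes either up or down relative to DMSO; overt cytotoxicity checked by sulforhodamine B staining in parallel wells.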

Test [15] in a line: BSK_LPS_SRB: Viability Assessment in the BioMAP Diversity Plus: LPS Assay (AID 2283079).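 Further: total protein by sulforhodamine B absorbance as a cytotoxicity measure; measured one day after compound addition.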 To be noted: primary human HUVEC with PBMC. In outline:
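SRB viability endpoint: cells fixed with 10% TCA, stained with 0.1% SRB, read at 560 nm, 24 h post-dose. HUVEC/PBMC co-culture; signal change in either direction scored relative to DMSO.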

Read-out in test [16]: Interleukin-1 alpha (IL1a), IL1A (gene 3552)
Put plainly: BSK_LPS_IL1a: BioMAP Diversity Plus: LPS Assay for Interleukin-1 alpha (IL1a) Biomarker Activity (AID 2283080). To be noted: primary human HUVEC with PBMC; actives raise or lower the signal. An outline of the steps: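 Readout is IL-1a level by ELISA, 24 h post-dose, fitted as gain or loss relative to DMSO. System: LPS-activated human primary co-culture of vascular endothelium and peripheral blood mononuclear cells, with parallel SRB total-protein cytotoxicity.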

Read-out in test [17]: Monocyte Chemoattractant Protein-1 (MCP1), CCL2 (gene 6347)
Put plainly: BSK_LPS_MCP1: BioMAP Diversity Plus: LPS Assay for Monocyte Chemoattractant Protein-1 (MCP1) Biomarker Activity (AID 2283081). The conditions noted are these: primary human HUVEC with PBMC; actives raise or lower the signal. An outline of the steps: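 Secreted MCP-1 read by ELISA at 24 h post-dosing in an LPS-activated co-culture of endothelial cells with peripheral blood mononuclear cells. Fits run in both directions, DMSO as baseline; parallel SRB staining tracks overt cytotoxicity.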

Read-out in test [18]: Transforming growth factor beta 1 (TGFb1), TGFB1 (gene 7040)
Put plainly: BSK_KF3CT_TGFb1: BioMAP Diversity Plus: KF3CT Assay for Transforming growth factor beta 1 (TGFb1) Biomarker Activity (AID 2283072). To be noted: primary human keratinocytes with fibroblasts; actives raise or lower the signal. An outline of the steps: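 TGF-b1 ELISA on a 24 h dosed co-culture of human keratinocytes and foreskin fibroblasts; cytotoxicity tracked in parallel cultures by SRB staining.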

Usually AC50 stands for the concentration at which the activity in the assay is half-maximal.

Chain of E-selectin (Homo sapiens) (P16581 whole entry, looked up): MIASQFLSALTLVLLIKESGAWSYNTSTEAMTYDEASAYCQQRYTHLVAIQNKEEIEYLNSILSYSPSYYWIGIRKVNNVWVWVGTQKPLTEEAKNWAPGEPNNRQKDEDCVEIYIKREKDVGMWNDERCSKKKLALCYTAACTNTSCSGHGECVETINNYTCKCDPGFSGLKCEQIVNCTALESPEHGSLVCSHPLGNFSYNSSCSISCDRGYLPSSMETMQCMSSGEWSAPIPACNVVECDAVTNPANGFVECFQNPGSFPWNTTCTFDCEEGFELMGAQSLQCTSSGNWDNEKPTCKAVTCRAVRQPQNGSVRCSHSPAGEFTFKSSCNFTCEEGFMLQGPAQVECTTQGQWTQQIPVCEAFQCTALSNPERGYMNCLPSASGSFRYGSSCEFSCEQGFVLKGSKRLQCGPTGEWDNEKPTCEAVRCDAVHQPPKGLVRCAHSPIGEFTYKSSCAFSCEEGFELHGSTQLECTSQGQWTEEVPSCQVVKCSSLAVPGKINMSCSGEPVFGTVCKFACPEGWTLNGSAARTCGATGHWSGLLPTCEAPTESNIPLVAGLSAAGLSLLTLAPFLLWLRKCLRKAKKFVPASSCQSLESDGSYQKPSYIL

As for `CC(CN=Cc1ccccc1O)N=Cc1ccccc1O` (stereo not given), the outcome in [1], in test [2], in test [3], in test [4], in test [5] and in test [6] was inactive. In addition, the result in test [7], in [8], in test [9], in [10], in test [11] and in test [12] was inactive. Besides, the outcome is “inactive” in the test with CD40, CD40 (gene 958); “inactive” in test [13]; “inactive” in test [14]; “inactive” in [15]; “inactive” in test [16]; “inactive” in test [17]. Moreover, in [14], the AC50 is 0.151 µM (active).

Consider `C=C(C)C(=O)OCC(CC)(COC(=O)C(=C)C)COC(=O)C(=C)C`, for which the AC50 in test [1] was 34.3 µM (active); in test [3] it was 23.4 µM (active); in test [4], 16 µM (active). The outcome in [5], in test [6], in [7], in test [8], in test [9] and in test [18] was inactive. Also, the outcome in [10] was “inactive”; in [11], “inactive”; in test [12], “inactive”; with CD40, CD40 (gene 958), “inactive”; in test [13], “inactive”; in test [14], “inactive”. In addition, the result in test [15], in [16] and in test [17] was inactive.

As to `CC1(C)C2=CCCC(C)(C)[C@]23CC[C@H]1C3`, the outcome in test [1], in test [5], in [6], in test [7], in test [8] and in [11] was inactive. Besides, the outcome in test [12] is “inactive”; with CD40, CD40 (gene 958), “inactive”; in test [13] it was “inactive”; in [14], “inactive”; in test [15], “inactive”; in [16], “inactive”. In test [17], the outcome was inactive. The AC50 in [3] is 32.9 µM (active); in test [4] it was 32.9 µM (active); in [9], 30.2 µM (active); in test [18], 7.31 µM (active); in test [10], 20 µM (active).
